# Screening results: PubChem BioAssay, National Center for Advancing Translational Sciences (NCATS)
# This is a sample that favours compounds with a hit; in the whole collection about 7.4% have one here.
# ELG1 genotoxic – induces genotoxicity in HEK293T cells with luciferase-tagged ELG1 | HEK293T ELG1-luciferase reporter, luminescence, 16 h | Potency, µM (series often up to 46 µM), without a hit: at the highest dose activity change, positive = activation, actives largely listed as activators | 330,000 tested, 1.3% active; also: % of control where 0% means no effect; nearly all actives have a fitted effect of over 60% in size
#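 16 hr compound incubation (37 °C, 5% CO2) of HEK293T cells carrying luciferase-tagged ELG1; luciferase then measured by ONE-Glo luminescence after 30 min at RT.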
# Rab9 promoter act – activators of Rab9 promoter. Potency, µM (series often up to 9.22 µM), without a hit: at the top dose activation, negative = inhibition, actives largely listed as activators. Huh7 Rab9 promoter-luciferase reporter, luminescence, 24 h. 320,000 tested, 2.8% active. AID 485297; also: % of control where 0% means no effect; nearly all actives have a fitted effect of over 60% in size
#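 Luminescence from Amplite-detected luciferase (10 minutes, ambient) reports Rab9 promoter activation. Before that, stable Rab9-luciferase Huh7 cells (1500/well, reduced-serum OP-MEM I plus 10% FBS) were exposed to compound for 24 hours at 37C.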
# SMN2 splice up – increases expression of the SMN2 splice variant; HEK293 SMN2-luciferase splicing reporter, luminescence, 30-36 h; Potency, µM (highest dose often 46.1 µM), for inactives: top-dose activity change, positive = activation, most hits filed as activators; 210,000 tested, 2.8% active; AID 1458; also: % of control where 0% means no effect; nearly all actives have a fitted effect of over 55% in size
#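 HEK293 cells carry an SMN2 […]–luciferase reporter in which exon 7 inclusion puts luciferase in frame. Cells were plated 10-12 h before compound addition, then incubated 30-36 h at 37C. ONE-Glo luminescence was read; sodium butyrate at 4.5 mM final served as control.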
# NPC1 prom act – NPC1 promoter activation; 320,000 tested, 2.4% active; Huh7 NPC1 promoter luciferase reporter, 24 h; Potency, µM (series often up to 9.22 µM), for the others: top-dose activation, most hits filed as activators; AID 485313; also: % of control where 0% means no effect; nearly all actives have a fitted effect of over 60% in size
#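 Cells: Huh7 expressing luciferase under the NPC1 promoter, 1500/well. Seeded 2 h, compound added, incubated 24 h at 37 °C. Luciferase reagent, 10 min ambient, then luminescence.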
# FLuc modulator – inhibits or activates purified firefly luciferase, miR-21 counter-screen; AID 588342; 360,000 tested, 6.9% active; purified FLuc, Km substrates, luminescence inhibition; P08659; Potency, µM (series often up to 57.5 µM), without a hit: top-dose activity change, negative = inhibition, hits mostly inhibitors;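 also: plate controls were vehicle for no effect and reference inhibitor for full effect; nearly all actives have a fitted effect of over 55% in size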
# Target sequence (P08659 whole entry, looked up): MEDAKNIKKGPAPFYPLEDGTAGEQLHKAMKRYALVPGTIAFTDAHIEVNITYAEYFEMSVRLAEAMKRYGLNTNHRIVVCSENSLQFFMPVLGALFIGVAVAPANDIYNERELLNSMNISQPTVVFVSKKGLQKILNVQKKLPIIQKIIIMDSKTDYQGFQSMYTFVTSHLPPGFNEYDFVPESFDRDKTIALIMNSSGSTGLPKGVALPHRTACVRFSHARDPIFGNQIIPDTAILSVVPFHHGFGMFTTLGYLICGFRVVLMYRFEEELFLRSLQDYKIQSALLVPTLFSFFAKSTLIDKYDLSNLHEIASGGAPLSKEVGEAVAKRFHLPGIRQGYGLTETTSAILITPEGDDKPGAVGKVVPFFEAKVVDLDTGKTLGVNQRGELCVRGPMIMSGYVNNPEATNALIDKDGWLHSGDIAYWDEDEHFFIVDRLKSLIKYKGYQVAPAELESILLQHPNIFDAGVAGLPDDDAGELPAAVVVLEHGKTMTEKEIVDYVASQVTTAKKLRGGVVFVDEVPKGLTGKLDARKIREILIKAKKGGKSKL
#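 Biochemical qHTS of compounds, final roughly 60 µM downward over six points, against 10 nM purified firefly luciferase using Km concentrations of substrates (10 uM D-luciferin, 10 uM ATP) in Tris acetate pH 7.5 buffer; luminescence output.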
# Active calls of the source: *; ? = inconclusive; . = not tested or not shown. Calls follow the shape of the dose curve; as a rule, active = well fitted curve in the direction sought with a large enough effect; inconclusive = small, poorly fitted or top-dose-only effect, or another doubt; inactive = no such curve, though single readings can be large; an effect the other way counts as inactive or inconclusive. Potency is read from the fitted curve at half-maximal effect.
SMILES,ELG1 genotoxic,Rab9 promoter act,SMN2 splice up,NPC1 prom act,FLuc modulator
O=C(Cc1ccccn1)c1ccc(Cl)cc1,?,2.8µM*,.,?,12µM*
CCOc1ccc(-c2nonc2NC(=O)c2oc3c(C)c(C)ccc3c2C)cc1OCC,.,.,-5%,.,-9%
O=C(/C=C/c1ccccc1)NC1CC2CCC1C2 (centres undefined),?,17%,?,22%,19µM*
CCC(C(=O)O/N=C(\N)c1cccc(C)c1)c1ccccc1 (centres undefined),25%,9%,4%,15%,?
CCOC(=O)CNC(=O)CSc1nnc(NC(=O)c2ccc3c(c2)OCO3)s1,3.3µM*,3.2µM*,.,3.5µM*,0.95µM*
Cc1nn(-c2ccccc2)c2sc(C(=O)N3CCOCC3)cc12,?,3.5µM*,11µM*,?,11µM*
Cc1cn2c(=O)cc(COc3cccc(NC(=O)c4ccccc4C)c3)nc2s1,.,.,-4%,.,-9%
CCOC(=O)Cn1c(=O)oc2cc(S(=O)(=O)N3CCC(C(=O)OCC)CC3)ccc21,.,.,-1%,.,-1%
O=C(Nc1ccc2c(c1)CCC2)c1cc(S(=O)(=O)Nc2ccc(F)cc2)c(Cl)cc1Cl,-6%,-7%,-92%,-4%,?
Cc1cc(C)cc(N=c2c([N+](=O)[O-])nn(-c3ccc4c(c3)OCCO4)n2O)c1,-12%,-36%,-17%,-29%,-17%
CCc1ccc2c(Cl)c(C(=O)N/N=C/c3c[nH]c4ccccc34)sc2c1,-1%,4%,-13%,3%,19µM*
COc1cc(NC(=O)C(CCSC)NS(=O)(=O)c2ccc3c(c2)oc(=O)n3C)cc(OC)c1 (centres undefined),.,.,.,.,-4%
CC1CCc2c(sc3ncn(Cc4ccc(C(=O)O)cc4)c(=O)c23)C1 (centres undefined),?,19%,28%,20%,21µM*
O=C(Nc1ccccc1)C1=C[C@@H](C2CCCCC2)C[C@@H](OCCCCO)O1,?,?,.,27%,12µM*
CN(c1cccc(NC(=O)COc2ccc(Cl)cc2Cl)c1)S(C)(=O)=O,8%,?,30%,29%,1.2µM*
O=C(CCCCCNC(=O)N1CCn2c1nc1ccccc12)NCc1ccccc1Cl,-3%,0%,.,-7%,15µM*
Cc1ccc([N+](=O)[O-])cc1NC(=O)c1ccc(C(C)(C)C)cc1,-10%,0%,8%,-4%,?
O=C(Nc1cccc(F)c1)c1ccc2c(c1)OCCO2,?,3.2µM*,.,?,4.8µM*
COc1ccc(NC(=O)C2C3C=CC4(O3)C2C(=O)N(CCN2CCCCC2C)C4C(=O)NC2CCCCC2)cc1 (centres undefined),1%,3%,.,1%,0%
COc1cc(Cl)c(NS(=O)(=O)c2ccc3[nH]c(=O)ccc3c2)c(OC)c1,.,.,.,.,-3%
COc1cc(C(C)=O)ccc1OCC(=O)OCC(=O)c1cc(C)n(CC2CCCO2)c1C (centres undefined),2%,-5%,.,0%,?
COCc1cc(CN2CCCC(C(=O)Nc3ccc(-c4ccco4)cc3)C2)ccc1OC (centres undefined),-4%,-2%,.,1%,3%
NNC(=O)c1ccccc1OCc1ccccc1,1%,-4%,.,-3%,-3%
COc1cc(C2NC(=O)C(C#N)=C(S)N2c2ccc(C)cc2)ccc1OC(C)C (centres undefined),?,0%,-31%,1%,15µM*
Cc1cccc(N2CCN(S(=O)(=O)c3ccc(-c4cnc(C5CC5)o4)cc3)CC2)c1C,.,.,.,.,-3%
SMILES,ELG1 genotoxic,Rab9 promoter act,SMN2 splice up,NPC1 prom act,FLuc modulator
CSc1ccccc1NC(=O)C1=CC(c2cccs2)=NS(=O)(=O)N1C,0%,11%,.,14%,?
Cc1cc(S(=O)(=O)N2CCC3(CC2)OCCN3S(=O)(=O)c2cccs2)ccc1F,0%,0%,.,-10%,9%
N/C(=N\OCc1ccc([N+](=O)[O-])cc1)c1ccncc1,?,-27%,16µM*,?,15µM*
CC(C)c1c(C(=O)N/N=C2\CCc3ccccc32)nnn1-c1nonc1N,0%,0%,.,-1%,-3%
CCc1ccc(C(=O)c2cn(CC(=O)Nc3ccc4c(c3)OCO4)c3ccc(OC)cc3c2=O)cc1,.,.,2%,.,-9%
Cc1cc(C(=O)Nc2nnc(C(F)(F)F)s2)cs1,0%,?,.,?,12µM*
